Measured values reported in PubChem BioAssay AID2314 (National Center for Advancing Translational Sciences (NCATS), 2010).
The campaign covered roughly 300,000 compounds. About 37,000 (12%) were called active. This is one part of a sample in which actives are shown more often than they occur. A number with no mark means an inactive call. Rule as the data show it: active = max response mostly above about 13% (no sharp cut-off); inactive = mostly below about 14%.

assay: Cycloheximide Counterscreen for Small Molecule Inhibitors of Shiga Toxin; settings: cell reporter, cycloheximide protein synthesis inhibition counterscreen; stronger effect = higher value; also: read at 38.3 µM for the half of the compounds with a filed dose; 0% is about no effect

Row | Structure (SMILES) | max response
1 | CN(C)c1ccnc2sc3c(=O)n(Cc4ccccc4)cnc3c12 | -5.28%
2 | CC(=O)c1c(C)n(-c2ccc(C)cc2)c2ccc(O)cc12 | -2.22%
3 | Fc1ccccc1/C=C1\CCCC2=C1Nc1ncnn1C2c1ccccc1F (stereo not drawn) | -5.33%
4 | Cc1ccc(C(=O)NC2CCN(C(=O)Nc3ccccc3Cl)CC2)cc1 | -2.19%
5 | COC(=O)CSc1nnc(NC(=O)CCc2ccccc2)s1 | 14%
6 | O=C(CSc1n[nH]c(=O)n1-c1ccccc1)Nc1ccccc1C(F)(F)F | -2.47%
7 | O=C(O)/C=C/C(=O)NNc1ccc([N+](=O)[O-])cc1 | 10.2%
8 | NC(=O)COC(=O)/C=C/c1ccc2ccccc2n1 | 16.4% (active)
9 | CCCCCN1CC(O)=C(c2nc(-c3ccc(Cl)cc3)cs2)C1=N | -0.837%
10 | CC(NC(=O)c1cc(-c2ccccc2)on1)c1ccccc1 (stereo not drawn) | 3.69%
11 | O=C(NC(=S)Nc1ccc2oc(=O)ccc2c1)c1ccc(-c2cccc(Cl)c2Cl)o1 | 6.87%
12 | COc1ccc(N(CC(=O)NCC2CCCO2)C(=O)CCC(=O)Nc2nccs2)c(OC)c1 (stereo not drawn) | -4%
13 | CCN(CC)CCNC(=O)CCCCCn1c(=O)[nH]c2cc(C(=O)OC)ccc2c1=O | -5.11%
14 | O=C(COc1ccccc1Cl)N1CCCCCCC1 | 4.62%
15 | NS(=O)(=O)c1ccc(NC(=S)N2CCCC2)cc1 | -1.21%
16 | CC(=O)c1cccc(NC(=O)c2cc(C)nn2-c2ccccc2)c1 | 12.3% (active)
17 | O=C1CCC(C(=O)N2CCCCO2)CN1Cc1cccc(C(F)(F)F)c1 (stereo not drawn) | 30% (active)
18 | CN(C)c1ccc(/C=N/NC(=O)C(O)c2ccc(Br)cc2)cc1 (stereo not drawn) | 8.48%
19 | Cc1nn(C(C)C(=O)N2CCOCC2)c(=O)c2nn(-c3ccccc3)c(C)c12 (stereo not drawn) | -8.4%
20 | Brc1ccccc1C1N=C(c2ccccc2)NO1 (stereo not drawn) | 46.9% (active)
21 | Cc1nc(SCC(=O)NC2CCCC2)[nH]c(=O)c1C | 0.618%
22 | Cc1oc2c(C)c3oc(=O)c(CC(=O)N[C@@H](CC(C)C)C(=O)N[C@@H](Cc4ccccc4)C(=O)O)c(C)c3cc2c1C | -3.89%
23 | CCOc1cccc(-n2nnnc2-c2ccc(OC)cc2)c1 | -3.31%
24 | CCc1cccc(NC(=O)CCC(=O)O)c1 | -2.1%

Row | Structure (SMILES) | max response
25 | CCOc1cc(NC(=S)NCc2ccco2)c(OCC)cc1NC(=O)c1ccco1 | 6.2%
26 | CCOc1cc(NC(=O)c2ccccn2)c(OCC)cc1NC(=O)c1ccc(OC)cc1 | -3.64%
27 | CCN1C(=O)/C(=C2\SC(N3CCCCC3)=NC2=O)c2ccccc21 | 18.4% (active)
28 | COc1ccccc1CNC(=O)c1ccc(SC)cc1OC | 8.03%
29 | Cc1cc(=O)[nH]c(N/N=C/c2c(C)nn(-c3ccccc3Cl)c2Cl)n1 | 10.2% (active)
30 | C=CCSc1nsc(NC(=O)Nc2cccc(C(C)=O)c2)n1 | 15.7% (active)
31 | CC(=O)Cn1ncc(N2CCOCC2)c(Br)c1=O | 8.19%
32 | O=C(NC1CC1)C1=C[C@H](c2c[nH]c3ccccc23)C[C@H](OCc2ccc(CO)cc2)O1 | 16.2% (active)
33 | O=C(c1ccccc1)N1CCN(C(=O)N2CCCCC2)CC1 | -3.32%
34 | C/C(=N\NC(=O)c1ccccc1C)c1ccc(N2CCOCC2)cc1 | 18.1% (active)
35 | COc1ccc(OCc2cn3c(C)cc(C)nc3n2)cc1 | 17.1%
36 | O=C(/C=C/c1ccc(F)cc1)NCCNC(=O)/C=C/c1ccc(F)cc1 | -1.57%
37 | O=C(NCc1ccccc1Cl)c1csc2c1CCCCC2 | -0.0989%
38 | O=C(OCC(=O)c1cccs1)c1ccc([N+](=O)[O-])o1 | 3%
39 | O=[N+]([O-])c1cc(Br)c(O)c(/C=N/Nc2nc3ccccc3s2)c1 | 26%
40 | CN1CCC(=O)N([C@H](CO)Cc2ccccc2)CC1 | 1.38%
41 | C/C(CC(=O)NCc1ccc(Cl)cc1)=N\NC(=O)COc1ccc(C)cc1Br | -1.26%
42 | Cc1sc2ncn(CC(=O)NCCN(C)C)c(=O)c2c1S(=O)(=O)N1CCC(C)CC1 | 7.86%
43 | Cc1ccc(C(=O)N/C(=C/c2cccnc2)C(=O)O)cc1 | -0.563%
44 | COc1ccc(C(=O)ON=C2c3ccccc3-c3ccccc32)cc1OC | -2.66%
45 | O=C1c2ccccc2S(=O)(=O)N1Cc1c(F)cccc1Cl | -0.645%
46 | C=CCNC(=O)c1csc(-c2ccccc2)n1 | 28.5% (active)
47 | Cc1c(CCOC(=O)CC23CC4CC(CC(C)(C4)C2)C3)sc[n+]1Cc1ccc([N+](=O)[O-])cc1 | -3.94%
48 | Cc1ccccc1N1CC(C(=O)Nc2nnc(SCCC3OCCO3)s2)CC1=O (stereo not drawn) | 0.819%

Row | Structure (SMILES) | max response
49 | CCCNC(=O)COc1coc(CN2CCN(Cc3ccccc3)CC2)cc1=O | -5.17%
50 | O=C(c1ccc(F)cc1)C1CCN(Cc2cn[nH]c2-c2ccccc2)CC1 | -1.57%
51 | O=C(CSc1nnnn1-c1ccc(O)cc1)N1N=C(c2ccc3ccccc3c2)CC1c1ccccc1 (stereo not drawn) | 6%
52 | Cc1ccc(C)c(N2CCN(S(=O)(=O)c3c(C)[nH]c(C)c3C(=O)N3CCCC3)CC2)c1 | -1.94%
53 | Nc1nc(NC(=O)/C=C/c2ccccc2)nn1-c1ccccc1 | -0.981%
54 | CC(C)Sc1ncnc2c1cnn2-c1ccccc1 | 46.6% (active)
55 | CC(C)N1CCC(NC(=O)Nc2ccccc2)CC1 | -2.49%
56 | COc1cccc(/C=N/Nc2ccc(Cl)nn2)c1 | 25.6% (active)
57 | Cc1ccc(C(=O)CSc2nc3ccccc3c(=O)n2N)o1 | 34.6% (active)
58 | CCCC1=Nc2cc(C(=O)NCCN3CCCC3)ccc2Sc2ccccc21 | -5.31%
59 | O=c1[nH]c(SCc2ccccc2)nnc1-c1ccccc1 | 11% (active)
60 | Cc1ccc2c(c1)N(CC(=O)N1CCC(O)CC1)C(=O)CO2 | -1.82%
61 | COc1ccc(CCNC(=O)C(Sc2ccccn2)c2ccccc2)cc1OC (stereo not drawn) | -1.92%
62 | Nc1nnnn1/N=C/c1cc([N+](=O)[O-])ccc1O | 1.42%
63 | Cc1cc(=O)n2[nH]c(-c3sccc3-n3c(C)ccc3C)cc2n1 | 5.31%
64 | COCCCN1C(=O)C(=O)/C(=C(/O)c2ccc(S(=O)(=O)N3CCOCC3)cc2)C1c1ccc(F)cc1 (stereo not drawn) | -2.34%
65 | Cc1cccc(C)c1NC(=O)COC(=O)c1ccccc1O | -0.421%
66 | CCc1ccnc(NC(=O)Nc2ccc(OCc3ccccc3)cc2)c1 | 4.28%
67 | N#CCc1ccc(NC(=O)c2ccccc2C(=O)Nc2ccc(CC#N)cc2)cc1 | 21.8% (active)
68 | O=C(Nc1ccccc1Cl)Nn1cnnc1 | 6.34%
69 | COc1cnc(SCc2ccc(Cl)c(Cl)c2)nc1Cl | 2.3%
70 | S=c1[nH]c2ccccc2c2ccccc12 | 1.83%
71 | Cc1nc2ccccc2c2oc(C(=O)NCC3CCCO3)cc12 (stereo not drawn) | -1.07%
72 | CN(C(=O)CC1C(=O)NCCN1Cc1ccc2ccccc2c1)C1CCOCC1 (stereo not drawn) | 0.547%

Row | Structure (SMILES) | max response
73 | Cc1ccc(-c2cnc(NC(=O)CCC(=O)N(C)Cc3ccccc3)n2C)cc1 | 1.02%
74 | COc1ccc(C(=O)NC(C)c2nccs2)cc1OC1CCN(C(C)C)CC1 (stereo not drawn) | -0.856%
75 | N=c1c2c(-c3ccccc3)c(-c3ccccc3)n(Cc3ccccc3)c2ncn1CCCO | -6.29%
76 | Cc1cc(C)c(OCC(=O)N(Cc2cccs2)C2CCS(=O)(=O)C2)c(C)c1 (stereo not drawn) | 8.48%
77 | Cc1cc(C)c(C#N)c(SCC(=O)Nc2ccccc2)n1 | 14% (active)
78 | O=C(c1cccc(S(=O)(=O)Nc2ccccc2Cl)c1)N1CCN(C(=O)c2ccco2)CC1 | -0.249%
79 | O=C(N=C1SC2CS(=O)(=O)CC2N1c1cc(Cl)ccc1Cl)C1CC1 (stereo not drawn) | 8.54%
80 | CCOc1ccc(S(=O)(=O)N2CCN=C2Cc2ccccc2)cc1C | -7.25%
81 | O=C(c1[nH]ncc1-c1ccc(Cl)cc1)C1CO1 (stereo not drawn) | 16.3%
82 | COc1ccc(S(=O)(=O)N2CCN(C(=S)NCC3CCCO3)CC2)cc1OC (stereo not drawn) | -1.28%
83 | COc1cc(/C=C2/C(=O)ON=C2C)ccc1OCc1cccc(F)c1 | 27.9%
84 | CCOC(=O)CCCN1CC(O)=C(c2nc3ccccc3s2)C1=N | 6.59%
85 | CC(C)CCOc1ccc(C(=O)C[N+]2(C)CCOCC2)cc1 | -6.71%
86 | CC1CC(C)CN(CCCNC(=O)Cn2ncc3c([nH]c4ccccc43)c2=O)C1 (stereo not drawn) | -2.29%
87 | CC(C)c1ccc(S(=O)(=O)N2CCC3(CC2)OCCO3)cc1 | -1.14%
88 | COc1ccc(-c2nc3c(c(SCC(=O)Nc4ccc(C(=O)O)cc4)n2)Cc2ccccc2O3)cc1 | 12.1%
89 | C=C(C)C(=O)O[C@H]1C/C(C)=C\C(=O)/C=C(\C)[C@H](O)[C@@H]2OC(=O)C(=C)[C@@H]21 | 41.8% (active)
90 | CCc1ccc(CN(C)C(=O)CCc2nnc(-c3ccc(-c4ccccc4)cc3)o2)nc1 | 16.7% (active)
91 | COc1ccc(NC(=O)N2CCCC2C(=O)NCc2ccccc2Cl)cc1 (stereo not drawn) | -3.43%
92 | Cc1cccc(C)c1NC(=O)CNC(=O)Cc1ccc(Br)cc1 | -2.02%
93 | Cn1c(CO)cnc1SCc1ccccc1 | 21.1% (active)
